Source: PubChem BioAssay AID720504 (National Center for Advancing Translational Sciences (NCATS), 2013)
The campaign covered roughly 360,000 compounds. About 10,000 (2.8%) were called active. Not shown: some 4% with an inconclusive outcome. Calls follow the shape of the dose curve; as a rule, active = well fitted inhibition curve with a large enough effect; inconclusive = small, poorly fitted or top-dose-only effect; inactive = flat fitted curve, though single readings scatter. Shown is part of a subset that was picked to be rich in actives.

Molecular target: Serine/threonine-protein kinase PLK1 (Homo sapiens) (UniProt P53350)
Assay: qHTS for Inhibitors of PLK1-PDB (polo-like kinase 1 - polo-box domain): Primary Screen; also: nearly all actives have a fitted effect of over 65% in size; as to max response, negative = inhibition: series mostly up to about 57 µM
Settings: Plk1 PBD binding of FITC phosphopeptide, fluorescence polarization
% is scaled to controls: 0 for no effect and ±100 for the full control effect; potency is read from the fitted curve at half-maximal effect.

Serine/threonine-protein kinase PLK1 (Homo sapiens), sequence (P53350 whole entry, looked up, the tested form may be a part): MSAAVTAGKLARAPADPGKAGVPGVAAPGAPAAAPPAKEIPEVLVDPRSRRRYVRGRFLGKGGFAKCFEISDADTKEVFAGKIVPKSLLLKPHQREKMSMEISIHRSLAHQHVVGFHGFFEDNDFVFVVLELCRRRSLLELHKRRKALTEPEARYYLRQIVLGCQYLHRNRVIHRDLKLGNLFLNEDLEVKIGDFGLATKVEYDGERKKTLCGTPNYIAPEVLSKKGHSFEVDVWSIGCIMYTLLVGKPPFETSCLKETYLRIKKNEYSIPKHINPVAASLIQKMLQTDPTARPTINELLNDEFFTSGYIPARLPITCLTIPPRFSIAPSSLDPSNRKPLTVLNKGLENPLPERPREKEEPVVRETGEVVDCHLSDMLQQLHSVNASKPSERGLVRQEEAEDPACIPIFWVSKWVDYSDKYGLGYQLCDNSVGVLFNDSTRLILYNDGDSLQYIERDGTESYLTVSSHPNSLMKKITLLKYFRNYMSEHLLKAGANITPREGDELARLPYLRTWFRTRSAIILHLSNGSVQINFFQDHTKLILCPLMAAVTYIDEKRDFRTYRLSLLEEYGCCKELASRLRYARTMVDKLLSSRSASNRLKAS

Structure (SMILES)	max response, negative = inhibition	Potency
Cc1cc(C(=O)OCC(=O)Nc2nccs2)c2ccccc2n1		3.36 µM (active)
O=C(c1cccs1)N1C[C@H](n2cc(C3CC3)nn2)[C@@H](O)C[C@@H]1c1ccccc1	0.263% (inactive)	
O=C(CSc1ccccc1)Nc1cccc(S(=O)(=O)N2CCOCC2)c1		23.8 µM (active)
CCN(CC)S(=O)(=O)c1ccc(NC(=O)c2cccnc2Cl)c(NC(=O)c2cccnc2Cl)c1		23.8 µM (active)
CC(C)N1C(=O)c2ccccc2NC(=O)C1C(=O)NCc1cccs1 (stereo unspecified)	-1.29% (inactive)	
Cc1ccc(-c2nn(-c3ccccc3)cc2C(=O)Nc2cccc(S(=O)(=O)N3CCOCC3)c2)cc1	-5.73% (inactive)	
Brc1ccc2nc(-c3ccccc3)c(Cc3ccccc3)n2c1	-6.3% (inactive)	
Cc1c(C(=O)NCC2CC2)sc(=O)n1Cc1cccc(F)c1	3.08% (inactive)	
COC(=O)Cc1ccc(OC2(C)CCN(Cc3ccc4c(c3)OCCO4)C2)cc1 (stereo unspecified)	-7.87% (inactive)	
CC1(C(=O)Nc2cccc(Oc3ccccc3)c2)CCN1Cc1ccccc1Cl (stereo unspecified)	-5.84% (inactive)	
CCOc1ccc(CCN2C(=S)N([C@@H](CC(C)C)CN3CCC[C@@H]3CN3C(=S)NC[C@@H]3Cc3ccc(O)cc3)C[C@@H]2Cc2ccc(O)cc2)cc1	5.13% (inactive)	
CCOC(=O)c1cccc(NC(=O)CN(c2ccc(C)cc2)S(=O)(=O)c2c(C)noc2C)c1	-3.68% (inactive)	
Cc1cc(=O)[nH]c2nnnn12		23.8 µM (active)
Fc1ccc(/C=N/n2c(COc3ccccc3)n[nH]c2=S)cc1		23.8 µM (active)
Cc1ccccc1C1=N/C(=C/c2cccnc2)C(=O)O1	-12.6% (inactive)	
CCOC(=O)[C@]12CCCC=C1N(CCC1=CCCCC1)C(=O)[C@H](CC(=O)N1CCN(C(=O)c3ccco3)CC1)C2	-19.8% (inactive)	
COC(=O)[C@@]1(Sc2ccc(C)cc2)CC(=O)N(c2cccc(SC)c2)[C@@H]1c1ccccc1	-14.8% (inactive)	
COc1ccc(C2CC(c3ccc([N+](=O)[O-])cc3)=NN2C(C)=O)cc1 (stereo unspecified)	-7.83% (inactive)	
O=C(NNS(=O)(=O)c1ccc(F)cc1)c1cnccn1	-1.36% (inactive)	

Structure (SMILES)	max response, negative = inhibition	Potency
CCc1cccc(C)c1NC(=O)CSc1nnc(-c2ccco2)n1N	-0.459% (inactive)	
CCc1nc2ccc(C(=O)NC3CCN(Cc4ccccc4)CC3)cn2c1N(CC)CCOC	-18.3% (inactive)	
Cc1ccc(-c2nn(-c3ccccc3)cc2/C=C2\SC(=S)N(CCCCCC(=O)O)C2=O)o1	165% (inactive)	
O=C(CC[C@H]1O[C@@H](n2ccc(=O)[nH]c2=O)[C@H](O)[C@@H]1O)N[C@H](Cc1ccccc1)C(=O)NCCCN1CCCC1=O	-13.5% (inactive)	
Cc1ccccc1S(=O)(=O)Cc1ccc(C(=O)NCCN2CCCCC2C)o1 (stereo unspecified)	1.66% (inactive)	
CCNC(=O)C1(C)CCCN(C(=O)c2ccc3ccccc3n2)C1 (stereo unspecified)	-13.8% (inactive)	
CN(C)CCOC1c2ccccc2-c2ccccc21		29.9 µM (active)
CN(C)S(=O)(=O)c1ccc2oc(SCC(=O)Nc3ccccc3F)nc2c1	-21.2% (inactive)	
CCOC(=O)N1CCN(C(c2ccnc3ccccc23)c2nnnn2-c2c(C)cccc2C)CC1 (stereo unspecified)	6.16% (inactive)	
O=C(Nc1nc(-c2ccco2)c(-c2ccco2)s1)c1ccco1	-24.5% (inactive)	
CCc1nc2c(OCCC3CCCCC3)cccn2c1N(C)C(=O)c1ccco1	-5.85% (inactive)	
COc1ccc(CCNC(=O)COC(=O)c2cc(=O)c3ccccc3o2)cc1	-2.93% (inactive)	
COc1ccc(-c2c(C#N)cnc(C)c2C)c(O)c1OC	-12.9% (inactive)	
CCN(CC)C(=O)C1=C(C)N(Cc2ccc(F)cc2)C(=O)C(CC(=O)NC2CCCC2)C1 (stereo unspecified)	3.61% (inactive)	
COc1cccc(/C=C2\SC(=S)N(CCCC(=O)N3CCOCC3)C2=O)c1	-2.08% (inactive)	
CC(=O)N1CCN(Cc2cc(=O)oc3cc(C)ccc23)CC1	-2.03% (inactive)	
COc1ccc(-c2[nH][nH]c(=O)c2NC(=O)c2ccc([N+](=O)[O-])cc2)cc1	-12.4% (inactive)	
COC(=O)[C@]12CCCCC=C1N(CCC1=CCCCC1)C(=O)[C@H](CC(=O)NCC1CCCCC1)C2	-2.73% (inactive)	
COc1ccc(NC(=O)Nc2ccc3c(c2)C(=O)N([C@H](C)CO)C[C@H](C)[C@@H](CN(C)C(=O)Nc2ccc4c(c2)OCO4)O3)cc1		23.8 µM (active)

Structure (SMILES)	max response, negative = inhibition	Potency
O=C(COc1ccccc1)Nc1ccc(F)cc1	-17.9% (inactive)	
N#Cc1c(-c2ccccc2)nc(SCc2cccc(C(F)(F)F)c2)[nH]c1=O		23.8 µM (active)
C=CCOc1ccc(/C=N/NC(=O)C(C)Sc2ccccn2)cc1OCC (stereo unspecified)	-12.5% (inactive)	
C[C@H](CO)N1C[C@H](C)[C@H](CN(C)C(=O)c2ccncc2)OCc2ccccc2-c2c(n(C)c3ccccc23)C1=O	-5.78% (inactive)	
CCCCNC(=O)c1nc(C2CCN(S(=O)(=O)c3ccc(F)c(F)c3)CC2)oc1-c1cccc(C(F)(F)F)c1	-2.64% (inactive)	
Cc1ccc(-n2nc(-c3ccco3)cc2C(=O)NCc2cccnc2)cc1		9.47 µM (active)
C[C@@H]1CN([C@@H](C)CO)S(=O)(=O)c2ccc(C#Cc3cccc(F)c3)cc2O[C@H]1CN(C)S(=O)(=O)c1cn(C)cn1	-28.6% (inactive)	
CCc1c(C)sc(NC(=O)c2ccc(Br)o2)c1C(=O)OC	-7.98% (inactive)	
O=S1(=O)CC(N2CCN(c3ccccn3)CC2)CN1Cc1ccc(F)cc1 (stereo unspecified)	-5.38% (inactive)	
O=C(C1Cc2ccccc2CN1C(=O)c1ccco1)N1CCN(c2ccccc2)CC1 (stereo unspecified)	-14.9% (inactive)	
CC(C)(C)CC(=O)Nc1nc(C(N)Cc2ccc(C(F)(F)F)cc2)cs1 (stereo unspecified)	-8.43% (inactive)	
COc1ccc(C2C3=C(CCCC3=O)N(CC(=O)O)C3=C2C(=O)CCC3)cc1	-11.9% (inactive)	
CS(=O)(=O)c1cccc(-c2ccc3nncn3c2)c1	-8.79% (inactive)	
CCOc1ccccc1NC(=O)CCS(=O)(=O)c1cccc2nsnc12	7.52% (inactive)	
c1ccc(C(=NNc2nc3ccccc3s2)c2ccccn2)cc1	-7.03% (inactive)	
CCOC(=O)[C@]12CCCC=C1N(Cc1ccc3c(c1)OCO3)C(=O)[C@H](CC(=O)NCc1cccs1)C2	-29.1% (inactive)	
O=C1CC[C@H](O)CCN1[C@H](CSc1ccc(Br)cc1)Cc1ccccc1		11.9 µM (active)
CCCc1nc2c3ccccc3ccn2c1Cc1ccccc1C(F)(F)F	-6.42% (inactive)	
